# Data taken from paper PMC11006913.
# Positions count from the first letter of the chain named.
# Legend:
# Assay in all cases: PBM; 200 nM protein, PBS
# Conditions in all cases: dsDNA, one strand shown
# [1] = molecular target: T1, SIX6 (Homo sapiens, UniProt O95475 114-200, L167I)
# T1 sequence: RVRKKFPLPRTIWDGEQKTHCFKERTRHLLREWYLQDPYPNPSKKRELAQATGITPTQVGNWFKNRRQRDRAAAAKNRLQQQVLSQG
# [2] = molecular target: T2, SIX6 (Homo sapiens, UniProt O95475 114-200, L143V)
# T2 sequence: T1 sequence with L30V, I54L
# [3] = molecular target: T3, SIX6 (Homo sapiens, UniProt O95475 114-200, H141N)
# T3 sequence: T1 sequence with H28N, I54L
# [4] = molecular target: T4, SIX6 (Homo sapiens, UniProt O95475 114-200, T165P)
# T4 sequence: T1 sequence with T52P, I54L
# [5] = molecular target: T5, SIX6 (Homo sapiens, UniProt O95475 114-200, L167M)
# T5 sequence: T1 sequence with I54M
# [6] = molecular target: T6, SIX6 (Homo sapiens, UniProt O95475 114-200, L143M)
# T6 sequence: T1 sequence with L30M, I54L
# [7] = molecular target: T7, SIX6 (Homo sapiens, UniProt O95475 114-200, L143I)
# T7 sequence: T1 sequence with L30I, I54L
# [8] = molecular target: T8, SIX6 (Homo sapiens, UniProt O95475 114-200, T165G)
# T8 sequence: T1 sequence with T52G, I54L
# [9] = molecular target: T9, SIX6 (Homo sapiens, UniProt O95475 114-200, T139Q)
# T9 sequence: T1 sequence with T26Q, I54L
# [10] = molecular target: T10, SIX6 (Homo sapiens, UniProt O95475 114-200, T165A)
# T10 sequence: T1 sequence with T52A, I54L
# [11] = molecular target: T11, SIX6 (Homo sapiens, UniProt O95475 114-200, L167V)
# T11 sequence: T1 sequence with I54V
# [12] = molecular target: T12, SIX6 (Homo sapiens, UniProt O95475 114-200)
# T12 sequence: T1 sequence with I54L
# [13] = molecular target: T13, SIX6 (Homo sapiens, UniProt O95475 114-200, T165I)
# T13 sequence: T1 sequence with T52I, I54L
Sequence,binding signal [1],binding signal [2],binding signal [3],binding signal [4],binding signal [5],binding signal [6],binding signal [7],binding signal [8],binding signal [9],binding signal [10],binding signal [11],binding signal [12],binding signal [13]
CGCAAGCG,"8.99 upbm affinity estimate (log intensity, higher = more binding, comparable within an allelic series)","9.04 upbm affinity estimate (log intensity, higher = more binding, comparable within an allelic series)","8.99 upbm affinity estimate (log intensity, higher = more binding, comparable within an allelic series)","9.04 upbm affinity estimate (log intensity, higher = more binding, comparable within an allelic series)","9.02 upbm affinity estimate (log intensity, higher = more binding, comparable within an allelic series)","9.01 upbm affinity estimate (log intensity, higher = more binding, comparable within an allelic series)","9.04 upbm affinity estimate (log intensity, higher = more binding, comparable within an allelic series)","8.96 upbm affinity estimate (log intensity, higher = more binding, comparable within an allelic series)","9.04 upbm affinity estimate (log intensity, higher = more binding, comparable within an allelic series)","8.95 upbm affinity estimate (log intensity, higher = more binding, comparable within an allelic series)","8.92 upbm affinity estimate (log intensity, higher = more binding, comparable within an allelic series)","9.01 upbm affinity estimate (log intensity, higher = more binding, comparable within an allelic series)","8.97 upbm affinity estimate (log intensity, higher = more binding, comparable within an allelic series)"
CATGATCA,"10.5 upbm affinity estimate (log intensity, higher = more binding, comparable within an allelic series)","9.91 upbm affinity estimate (log intensity, higher = more binding, comparable within an allelic series)","10.3 upbm affinity estimate (log intensity, higher = more binding, comparable within an allelic series)","9.68 upbm affinity estimate (log intensity, higher = more binding, comparable within an allelic series)","10.1 upbm affinity estimate (log intensity, higher = more binding, comparable within an allelic series)","10.4 upbm affinity estimate (log intensity, higher = more binding, comparable within an allelic series)","9.97 upbm affinity estimate (log intensity, higher = more binding, comparable within an allelic series)","10.4 upbm affinity estimate (log intensity, higher = more binding, comparable within an allelic series)","10.6 upbm affinity estimate (log intensity, higher = more binding, comparable within an allelic series)","10.3 upbm affinity estimate (log intensity, higher = more binding, comparable within an allelic series)","10.4 upbm affinity estimate (log intensity, higher = more binding, comparable within an allelic series)","10.3 upbm affinity estimate (log intensity, higher = more binding, comparable within an allelic series)","10.2 upbm affinity estimate (log intensity, higher = more binding, comparable within an allelic series)"
GCGCTGCC,"8.75 upbm affinity estimate (log intensity, higher = more binding, comparable within an allelic series)","8.74 upbm affinity estimate (log intensity, higher = more binding, comparable within an allelic series)","8.81 upbm affinity estimate (log intensity, higher = more binding, comparable within an allelic series)","8.85 upbm affinity estimate (log intensity, higher = more binding, comparable within an allelic series)","8.8 upbm affinity estimate (log intensity, higher = more binding, comparable within an allelic series)","8.76 upbm affinity estimate (log intensity, higher = more binding, comparable within an allelic series)","8.77 upbm affinity estimate (log intensity, higher = more binding, comparable within an allelic series)","8.82 upbm affinity estimate (log intensity, higher = more binding, comparable within an allelic series)","8.75 upbm affinity estimate (log intensity, higher = more binding, comparable within an allelic series)","8.8 upbm affinity estimate (log intensity, higher = more binding, comparable within an allelic series)","8.69 upbm affinity estimate (log intensity, higher = more binding, comparable within an allelic series)","8.71 upbm affinity estimate (log intensity, higher = more binding, comparable within an allelic series)","8.78 upbm affinity estimate (log intensity, higher = more binding, comparable within an allelic series)"
CGTATCAC,"11.2 upbm affinity estimate (log intensity, higher = more binding, comparable within an allelic series)","10.3 upbm affinity estimate (log intensity, higher = more binding, comparable within an allelic series)","11.3 upbm affinity estimate (log intensity, higher = more binding, comparable within an allelic series)","9.61 upbm affinity estimate (log intensity, higher = more binding, comparable within an allelic series)","10.6 upbm affinity estimate (log intensity, higher = more binding, comparable within an allelic series)","11 upbm affinity estimate (log intensity, higher = more binding, comparable within an allelic series)","10.4 upbm affinity estimate (log intensity, higher = more binding, comparable within an allelic series)","11.3 upbm affinity estimate (log intensity, higher = more binding, comparable within an allelic series)","11.3 upbm affinity estimate (log intensity, higher = more binding, comparable within an allelic series)","11.2 upbm affinity estimate (log intensity, higher = more binding, comparable within an allelic series)","11 upbm affinity estimate (log intensity, higher = more binding, comparable within an allelic series)","11 upbm affinity estimate (log intensity, higher = more binding, comparable within an allelic series)","11.1 upbm affinity estimate (log intensity, higher = more binding, comparable within an allelic series)"
GACGGCCC,"8.94 upbm affinity estimate (log intensity, higher = more binding, comparable within an allelic series)","8.75 upbm affinity estimate (log intensity, higher = more binding, comparable within an allelic series)","8.98 upbm affinity estimate (log intensity, higher = more binding, comparable within an allelic series)","8.86 upbm affinity estimate (log intensity, higher = more binding, comparable within an allelic series)","8.9 upbm affinity estimate (log intensity, higher = more binding, comparable within an allelic series)","8.78 upbm affinity estimate (log intensity, higher = more binding, comparable within an allelic series)","8.82 upbm affinity estimate (log intensity, higher = more binding, comparable within an allelic series)","9 upbm affinity estimate (log intensity, higher = more binding, comparable within an allelic series)","8.92 upbm affinity estimate (log intensity, higher = more binding, comparable within an allelic series)","8.88 upbm affinity estimate (log intensity, higher = more binding, comparable within an allelic series)","8.84 upbm affinity estimate (log intensity, higher = more binding, comparable within an allelic series)","8.88 upbm affinity estimate (log intensity, higher = more binding, comparable within an allelic series)","8.88 upbm affinity estimate (log intensity, higher = more binding, comparable within an allelic series)"
GATATCAC,"11.4 upbm affinity estimate (log intensity, higher = more binding, comparable within an allelic series)","10.3 upbm affinity estimate (log intensity, higher = more binding, comparable within an allelic series)","11.4 upbm affinity estimate (log intensity, higher = more binding, comparable within an allelic series)","9.67 upbm affinity estimate (log intensity, higher = more binding, comparable within an allelic series)","10.7 upbm affinity estimate (log intensity, higher = more binding, comparable within an allelic series)","11.1 upbm affinity estimate (log intensity, higher = more binding, comparable within an allelic series)","10.3 upbm affinity estimate (log intensity, higher = more binding, comparable within an allelic series)","11.4 upbm affinity estimate (log intensity, higher = more binding, comparable within an allelic series)","11.2 upbm affinity estimate (log intensity, higher = more binding, comparable within an allelic series)","11.2 upbm affinity estimate (log intensity, higher = more binding, comparable within an allelic series)","11.1 upbm affinity estimate (log intensity, higher = more binding, comparable within an allelic series)","11.1 upbm affinity estimate (log intensity, higher = more binding, comparable within an allelic series)","11.1 upbm affinity estimate (log intensity, higher = more binding, comparable within an allelic series)"
